In PubChem BioAssay AID1851 (National Center for Advancing Translational Sciences (NCATS), 2009):
Screen size: about 16,000 compounds; about 4,000 (25%) were called active. Inconclusive results (about 26%) are left out. A selection follows. A number with no mark means an inactive call. The call rests on the fitted dose curve; in most records, active means well fitted curve in the direction sought with a large enough effect; inconclusive means small, poorly fitted or top-dose-only effect, or effect the other way; inactive means no such curve, though single readings can be large or run the other way.

These molecules were tested against Cytochrome P450 2C9 (Homo sapiens) (UniProt P11712) (assay: Cytochrome panel assay with activity outcomes). Conditions: recombinant CYP, pro-luciferin dealkylation, luminescence, p450-cyp2c9; series mostly up to 57.1 µM; activity, negative = inhibition: at the top concentration.
Cytochrome P450 2C9 (Homo sapiens), sequence (P11712 whole entry, looked up): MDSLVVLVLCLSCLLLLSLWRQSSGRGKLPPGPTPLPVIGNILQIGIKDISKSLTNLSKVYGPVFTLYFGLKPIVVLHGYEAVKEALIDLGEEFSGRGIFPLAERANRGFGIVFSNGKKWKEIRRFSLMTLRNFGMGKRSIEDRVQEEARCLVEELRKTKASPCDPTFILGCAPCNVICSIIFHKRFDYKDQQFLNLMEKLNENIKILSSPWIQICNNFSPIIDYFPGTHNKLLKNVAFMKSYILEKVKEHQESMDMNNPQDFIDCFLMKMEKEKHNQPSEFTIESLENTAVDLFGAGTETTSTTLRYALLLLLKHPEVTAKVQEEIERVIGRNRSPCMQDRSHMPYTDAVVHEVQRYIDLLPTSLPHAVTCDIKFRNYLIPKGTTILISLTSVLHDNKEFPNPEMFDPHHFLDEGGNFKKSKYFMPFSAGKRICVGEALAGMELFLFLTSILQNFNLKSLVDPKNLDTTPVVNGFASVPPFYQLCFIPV
On the % scale 0 is the no-effect control and ±100 the full control effect.

SMILES | activity, negative = inhibition | AC50
CCOc1ccc(C(=O)Nc2cnn(Cc3ccc(Cl)c(Cl)c3)c2)cc1 | – | 17.8 µM (active)
Cc1ccc(-n2nnnc2-c2cnc3ccc(Cl)cc3c2-c2ccccc2)cc1 | – | 8.91 µM (active)
O=C(O)[C@@H]1CS[C@@]2(CCCN(Cc3ccccc3)C2)N1 | 15.9% [at 11.4 µM] | –
CCOc1ccc(OCc2ccc(C(=O)NCc3cccnc3)o2)cc1 | – | 12.6 µM (active)
Fc1ccc2c(c1)C(c1ccncc1)=NNC(c1ccc(Cl)cc1)=N2 | – | 0.282 µM (active)
COc1ccccc1C1CC(c2c(-c3ccccc3)c3cc(Cl)ccc3[nH]c2=O)=NN1S(C)(=O)=O (stereo not given) | – | 2.82 µM (active)
CN(C)c1nc(-c2cccc(NS(C)(=O)=O)c2)nc2ccccc12 | 15.7% [at 2.29 µM] | –
Cc1ccn2cc(CSc3ccccc3N)nc2c1 | -1.78% | –
CCOC(=O)c1ccc(S(=O)(=O)Nc2ccc3cn[nH]c3c2)cc1 | – | 0.794 µM (active)
COC(=O)[C@@H]1C[C@H]1[C@@H](NC(=O)Oc1ccc(F)cc1)c1ccccc1 | – | 3.98 µM (active)
CCCSc1nc(SCC(=O)NCc2ccccc2)c2c3c(sc2n1)COC(C)(CC)C3 (stereo not given) | – | 3.98 µM (active)
COc1ccc(NC(=O)COC(=O)c2c3c(nc4ccccc24)CCCC3)cc1 | – | 7.08 µM (active)
O=S(Cc1ccc(Br)cc1)Cc1nnc(SCc2ccc(Cl)cc2)n1-c1ccccc1 (stereo not given) | – | 10 µM (active)
COc1ccc(/C=N/NC(=O)c2ccn[nH]2)cc1COc1ccc(Cl)cc1 | – | 12.6 µM (active)
COc1ccccc1CNc1ccnc(-c2cccc(C#N)c2)n1 | -24.8% [at 2.29 µM] | –
CCOC(=O)N/N=C1/C[C@@H](O)[C@@H](O)[C@@H]2[C@@H]3C(=O)N(CC)C(=O)[C@H]3CC[C@@H]12 | 9.77% [at 11.4 µM] | –
COC(=O)N1CCC2(CC1)CN(C(=O)Nc1ccc(OC)cc1)C2 | -26.8% | –
Cc1ccc(OCC(=O)NNC(=O)c2cc3ccccc3o2)cc1 | -5.57% | –
CC(C)(C)c1ccc(NS(=O)(=O)c2ccc(N)cc2)cc1 | -10.7% [at 11.4 µM] | –
CCC(=O)N(Cc1ccco1)c1nc(-c2ccccc2)cs1 | – | 2.51 µM (active)
FC(F)(F)c1nnc(-c2ccccc2)nc1Sc1ccccc1 | – | 7.08 µM (active)
COc1cc(CC(=O)O)ccc1O | 26.1% | –
COc1ccc(/C=N/NC(=O)c2ccn[nH]2)cc1COc1ccc(F)cc1 | – | 25.1 µM (active)
CC(=O)c1ccc(-n2c(CCC(=O)O)ccc2-c2cccs2)cc1 | – | 14.1 µM (active)

SMILES | activity, negative = inhibition | AC50
O=C(Nc1ccccc1)N1CCC2(CC1)CCN(C(=O)c1ccco1)CC2 | -7.61% | –
CNc1cc(NS(=O)(=O)c2ccc(N)cc2)nc(NC)n1 | – | 2 µM (active)
FC(F)(F)c1ccccc1-c1nc(NC2CCNCC2)c2ccccc2n1 | 14.5% [at 2.29 µM] | –
O=C(O)CCCCCNC(=O)c1ccccc1Br | -16.4% | –
COC(=O)c1ccc(C(NC(=O)c2ccco2)[C@]2(C)C[C@H]2C2CCCCC2)cc1 (stereo not given in full) | – | 10 µM (active)
COc1ccc(CNC(=O)C2CSC(=O)C2)cc1 (stereo not given) | -18.7% | –
CO/N=C\[C@@H](OC)[C@H](C)/C=C\CC(=O)OC | -2.61% [at 11.4 µM] | –
C[C@@]1(C(NC(=O)c2ccc(-c3ccccc3)cc2)c2ccc(Cl)cc2)C[C@H]1C1CCCCC1 (stereo not given in full) | 4.8% | –
COc1cc2nncc(SCc3ccc(Cl)c(Cl)c3)c2cc1OC | -3.4% [at 11.4 µM] | –
C[C@@H](C(=O)Nc1ccc2ccccc2c1)[C@@H]1C[C@@]1(C)[C@@H](NS(=O)(=O)c1ccc(-c2ccccc2)cc1)c1ccccc1 | 17.1% | –
O=C(O)c1cccc(OCCO)c1 | -19% [at 11.4 µM] | –
CCOc1ccc2[nH]c(=O)c(CN(CCc3ccccc3)C(=O)N3CCCC3)cc2c1 | – | 7.94 µM (active)
OC[C@H](S)CS | -14.4% [at 11.4 µM] | –
Cc1cccc(Cn2ncc(Cl)c(Cl)c2=O)c1 | -21.4% | –
COc1cc(/C=C(/NC(=O)c2ccccc2Cl)C(=O)O)cc(OC)c1OC | -5.09% | –
c1ccc(C2=NN[C@@H]3c4ccccc4-c4ccccc4N3C2)cc1 | 6.37% [at 11.4 µM] | –
CN(C)CCNC(=S)Nc1cccc(Cl)c1 | -8.2% | –
Cc1c(C(=O)O)nc(/C=C\C(=O)O)[nH]c1=O | -11.9% [at 11.4 µM] | –
Cn1ncc(C#N)c1/N=C/N1CCCCCC1 | -21.1% | –
CC(C)NC(=O)CC(=O)N/N=C/c1ccc(F)cc1 | -8.73% | –
Cc1cnc(CNc2ncncc2-c2ccccc2C(F)(F)F)cn1 | 1.53% [at 2.29 µM] | –
O=C(NCc1nc2ccccc2[nH]1)[C@H]1C[C@@H]1[C@H](NP(=O)(c1ccccc1)c1ccccc1)c1ccccc1 | – | 12.6 µM (active)
Cc1cc(C)nc(SCC(=O)Nc2ccccc2[N+](=O)[O-])n1 | -21.1% | –
CC1(C)SC(=S)N(NC(=O)Nc2ccccc2)C1N(O)C(=O)Nc1ccccc1 (stereo not given) | – | 10 µM (active)

SMILES | activity, negative = inhibition | AC50
Cc1ccc(S(=O)(=O)N[C@H](CO)C(=O)O)cc1 | -14.1% [at 11.4 µM] | –
Cc1cc(=O)oc(C)c1C(=O)NCc1ccccc1 | -11.3% | –
COc1cccc(-c2nc(NCCc3c[nH]c4ccc(OC)cc34)c3ccccc3n2)c1 | – | 0.794 µM (active)
Fc1ccc(Cn2c(SCc3ccc(F)c(C(F)(F)F)c3)nnc2C(F)(F)F)cc1 | – | 7.08 µM (active)
CC(=O)Nc1c(C)nn(-c2ccc(C)c(C)c2)c1C | -8.65% | –
O=C(c1cc(C(F)(F)F)cc(C(F)(F)F)c1)N1CCC[C@@]2(CCN(Cc3nccs3)C2)C1 | -1.58% | –
CC(C)[C@H](CO)Nc1nc(Nc2cc(N)cc(Cl)c2)c2ncn(C(C)C)c2n1 | – | 20 µM (active)
N#CCCn1c(=O)c(-c2ccc(F)cc2)nc2cnc(Oc3cccc(Cl)c3)nc21 | 26.5% | –
c1nc(NC2CCNCC2)c2cc(-c3ccc4c(c3)OCO4)ccc2n1 | 28.6% [at 2.29 µM] | –
CCOC(=O)CC(NC(=O)c1ccc(C)cc1)c1ccc(C)cc1 (stereo not given) | – | 15.8 µM (active)
COc1ccc(C(=O)N/N=C2/SCC(=O)N2Cc2ccc3c(c2)OCO3)cc1OC | – | 14.1 µM (active)
O=CN1CCN(C[C@H](O)CN2CCCCC2)CC1 | -3.16% [at 11.4 µM] | –
O=C(Nc1cccc2[nH]ncc12)c1ccc(F)cc1 | -3.46% | –
COCC(=O)N1CCC2(CCCN(C(=O)Nc3ccc(OC)cc3)C2)CC1 | – | inactive
O=C1CC[C@H](NC(=O)c2ccccc2)C(=O)N1 | 5.14% [at 11.4 µM] | –
COc1cccc(NC(=O)CSc2nc3c(c(-c4ccco4)c2C#N)CCCC3)c1 | 6.49% | –
Cc1noc(C)c1C(=O)N1CCC2(CC1)CN(c1ccccc1)C2 | 1.9% | –
CC(C)CN1CCC2(CC1)CCN(C(=O)c1cccn1C)CC2 | 28.9% | –
COc1ccc(/C(O)=C2/C(=O)C(=O)N(Cc3cccnc3)C2c2ccco2)cc1OC (stereo not given) | – | 8.91 µM (active)
CCCCCCCCCCCCCCCC(=O)C(F)(F)F | 20.8% | –
OC(c1ccccc1)(c1ccc(F)cc1)C(c1ccccc1)N1CCOCC1 (stereo not given) | – | 11.2 µM (active)
Cc1cnc(CNc2ccnc(-c3ccc(N(C)C)cc3)n2)cn1 | 1.73% [at 2.29 µM] | –
CCOC(=O)C1CCCN(C(=O)c2sc3nc(-c4ccc(OC)cc4)cn3c2C)C1 (stereo not given) | – | 4.47 µM (active)
CCCCC(=O)Nc1ccc(C(=O)NNC(=O)CCc2ccccc2)cc1 | 7.05% | –

SMILES | activity, negative = inhibition | AC50
c1nc(NCCN2CCOCC2)c2cc(-c3ccc4c(c3)OCO4)ccc2n1 | 6.81% [at 2.29 µM] | –
NS(=O)(=O)c1ccc(N=C2C(=O)Nc3ccccc32)cc1 | 0.554% [at 11.4 µM] | –
CN1CCCC1CCNC1C2CC3CC(C2)CC1C3 (stereo not given) | 29.2% | –
COc1ccc(-n2c(=O)c(CCc3ccccc3)nc3cnc(N4CCN(C)CC4)nc32)cc1 | -23.4% | –
CC(=O)c1sc(N)c(C(=O)OC(C)C)c1C | – | 10 µM (active)
C=CC[C@@H]1C=C[C@@H](O/N=C\c2ccc(C(=O)N3[C@H](c4ccc(C)cc4)[C@@H](C)CC[C@H]3C(=O)OC)cc2)[C@@H](CO)O1 | – | 3.98 µM (active)
COc1cccc(NC(=O)c2oc3ccccc3c2NC(=O)c2ccc3c(c2)OCO3)c1 | – | 3.55 µM (active)
COc1n[nH]c2nncnc12 | 1.34% | –
CN(C)c1ccc(-c2nc(NC3CCNCC3)c3ccccc3n2)cc1 | 12.7% [at 2.29 µM] | –
CC(O)CN(CCC(N)=O)CCC(N)=O (stereo not given) | -3.23% | –
CO[C@@H]1/C=C\CC(=O)N[C@@H](C)C(=O)OC[C@H](NS(=O)(=O)c2ccc(C)cc2)[C@H](C)/C=C\CC(=O)OC[C@H]1C | 14.6% [at 11.4 µM] | –
CCc1ccc(CN(C(=O)c2cc3ccccc3oc2=O)C2CCS(=O)(=O)C2)cc1 (stereo not given) | – | 8.91 µM (active)
CC[C@](N)(C(=O)O)C(C)C | 1.15% [at 11.4 µM] | –
NC(=O)OCC(COC(N)=O)c1ccccc1 | – | inactive
N#CCCn1c(=O)c(-c2cccs2)nc2cnc(Nc3ccccc3)nc21 | 2.54% | –
Cc1cc(C)n(Cc2ccc(NC(=O)c3ccc(COc4ccccc4Br)cc3)cc2)n1 | – | 1.12 µM (active)
O=C(C1CCC(=O)N1Cc1ccccc1Cl)N1CCN(c2cccc(Cl)c2)CC1 (stereo not given) | – | 15.8 µM (active)
CC1(C)CC(=O)C(C(C#Cc2ccccc2)C2=C(O)CC(C)(C)CC2=O)=C(O)C1 | – | 15.8 µM (active)
CO[C@H]1COC(=O)[C@H](C)NC(=O)C/C=C\[C@@H](C)[C@@H](NS(=O)(=O)c2ccc(C)cc2)COC(=O)C/C=C\[C@@H]1C | -2.5% [at 11.4 µM] | –
N=C(N)[C@H](N=Nc1ccccc1)C(N)=O | -7.82% [at 11.4 µM] | –
CC1=C(C(=O)OCc2ccccc2)C(c2ccc([N+](=O)[O-])cc2)NC(=O)N1CCCCCC(=O)O (stereo not given) | – | 15.8 µM (active)
CC(C)(C)NC(=O)COC(=O)c1cncc(Br)c1 | -9.05% | –
Cc1cc(NC(=O)c2cc(C(C)C)on2)no1 | -17.2% | –
